The supplement of paper PMC11732987, “Enantioselective OTUD7B fragment discovery through chemoproteomics screening and high-throughput optimisation” (Communications Chemistry, 2025)

How the values were obtained:
Assay in all cases: log2 ratio of Biotin-Ahx-Ub-VS probe labelling (fragment/DMSO); higher = less target engagement (more negative = stronger competition), active = hit call of the paper (q ≤ 0.05, log2 ratio ≤ -1)
Conditions in all cases: compound concentration: 200 uM; treatment time: 3 h
[1] = target: USP34 (UniProt Q70CQ2)
Summary of the method: (§1)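 HEK293T lysate, 495 µg per sample in Tris/CHAPS/IGEPAL buffer with protease inhibitors, was treated in triplicate with fragment at 200 µM or vehicle for 3 h and then with Biotin-Ahx-Ub-VS at 0.5 µM final for 1 h. Labelled DUBs were NeutrAvidin-enriched, digested with LysC and trypsin, and run by diaPASEF LC-MS/MS. Spectronaut label-free quantities were global-median-normalised, and values are average log2 fragment/vehicle ratios by unpaired t-test on proteins with ≥2 unique peptides.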

[2] = target: T1, USP36 (UniProt Q9P275)
T1 sequence (whole entry): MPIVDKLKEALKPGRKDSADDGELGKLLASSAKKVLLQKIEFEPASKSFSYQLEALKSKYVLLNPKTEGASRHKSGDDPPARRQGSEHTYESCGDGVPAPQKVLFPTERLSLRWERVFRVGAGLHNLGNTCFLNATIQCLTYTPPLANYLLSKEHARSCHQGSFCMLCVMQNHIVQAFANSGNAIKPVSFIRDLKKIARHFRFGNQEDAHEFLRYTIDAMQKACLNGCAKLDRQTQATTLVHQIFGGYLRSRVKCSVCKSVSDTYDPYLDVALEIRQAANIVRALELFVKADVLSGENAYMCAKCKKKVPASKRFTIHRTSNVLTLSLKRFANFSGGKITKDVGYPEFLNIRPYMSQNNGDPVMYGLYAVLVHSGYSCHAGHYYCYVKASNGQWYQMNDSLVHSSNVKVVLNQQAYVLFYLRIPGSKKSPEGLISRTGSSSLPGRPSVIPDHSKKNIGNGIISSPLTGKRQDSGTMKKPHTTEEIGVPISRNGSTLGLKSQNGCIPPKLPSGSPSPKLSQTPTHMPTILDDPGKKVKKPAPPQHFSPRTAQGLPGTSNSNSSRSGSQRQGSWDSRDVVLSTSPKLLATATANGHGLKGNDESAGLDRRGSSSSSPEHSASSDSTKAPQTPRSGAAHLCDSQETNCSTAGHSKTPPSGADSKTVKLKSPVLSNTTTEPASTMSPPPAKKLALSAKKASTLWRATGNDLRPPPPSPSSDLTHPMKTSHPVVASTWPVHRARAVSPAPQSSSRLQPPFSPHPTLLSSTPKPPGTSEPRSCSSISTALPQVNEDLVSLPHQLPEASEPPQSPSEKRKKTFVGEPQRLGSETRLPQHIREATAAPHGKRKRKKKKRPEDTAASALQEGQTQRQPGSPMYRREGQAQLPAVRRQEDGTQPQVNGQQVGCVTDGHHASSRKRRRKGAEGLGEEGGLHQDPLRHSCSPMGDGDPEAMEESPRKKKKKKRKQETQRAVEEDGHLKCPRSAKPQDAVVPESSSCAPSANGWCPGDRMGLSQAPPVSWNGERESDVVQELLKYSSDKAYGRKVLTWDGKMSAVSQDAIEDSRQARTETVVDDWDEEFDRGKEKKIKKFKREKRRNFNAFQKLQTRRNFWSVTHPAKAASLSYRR
Summary of the method: as §1

[3] = target: T2, USP38 (UniProt Q8NB14)
T2 sequence (whole entry): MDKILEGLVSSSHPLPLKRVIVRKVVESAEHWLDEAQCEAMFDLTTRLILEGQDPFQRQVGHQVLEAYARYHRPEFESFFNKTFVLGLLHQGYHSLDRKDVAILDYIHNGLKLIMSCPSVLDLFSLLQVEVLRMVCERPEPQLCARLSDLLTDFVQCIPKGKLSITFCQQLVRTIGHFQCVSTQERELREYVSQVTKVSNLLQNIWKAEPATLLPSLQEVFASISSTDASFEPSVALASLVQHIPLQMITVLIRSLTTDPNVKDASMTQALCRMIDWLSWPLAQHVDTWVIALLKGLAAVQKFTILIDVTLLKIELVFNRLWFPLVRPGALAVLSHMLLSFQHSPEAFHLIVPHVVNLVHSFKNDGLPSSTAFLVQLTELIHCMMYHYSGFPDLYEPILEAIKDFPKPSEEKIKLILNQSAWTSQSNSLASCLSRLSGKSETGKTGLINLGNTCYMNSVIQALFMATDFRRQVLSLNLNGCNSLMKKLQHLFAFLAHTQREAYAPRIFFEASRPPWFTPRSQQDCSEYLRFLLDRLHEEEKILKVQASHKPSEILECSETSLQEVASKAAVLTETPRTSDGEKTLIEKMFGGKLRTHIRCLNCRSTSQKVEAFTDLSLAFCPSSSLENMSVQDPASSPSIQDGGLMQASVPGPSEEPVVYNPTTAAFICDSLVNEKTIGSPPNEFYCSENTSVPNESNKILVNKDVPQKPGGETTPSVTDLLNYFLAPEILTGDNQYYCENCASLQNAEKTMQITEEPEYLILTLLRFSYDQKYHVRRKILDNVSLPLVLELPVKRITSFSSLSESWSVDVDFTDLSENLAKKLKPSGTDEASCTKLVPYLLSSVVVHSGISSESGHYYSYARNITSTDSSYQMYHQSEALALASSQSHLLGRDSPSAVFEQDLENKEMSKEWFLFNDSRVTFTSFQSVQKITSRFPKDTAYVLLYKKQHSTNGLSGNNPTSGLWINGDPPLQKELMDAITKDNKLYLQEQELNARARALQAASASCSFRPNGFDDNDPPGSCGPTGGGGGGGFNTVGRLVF
Summary of the method: as §1

[4] = target: T3, USP39 (UniProt Q53GS9)
T3 sequence (whole entry): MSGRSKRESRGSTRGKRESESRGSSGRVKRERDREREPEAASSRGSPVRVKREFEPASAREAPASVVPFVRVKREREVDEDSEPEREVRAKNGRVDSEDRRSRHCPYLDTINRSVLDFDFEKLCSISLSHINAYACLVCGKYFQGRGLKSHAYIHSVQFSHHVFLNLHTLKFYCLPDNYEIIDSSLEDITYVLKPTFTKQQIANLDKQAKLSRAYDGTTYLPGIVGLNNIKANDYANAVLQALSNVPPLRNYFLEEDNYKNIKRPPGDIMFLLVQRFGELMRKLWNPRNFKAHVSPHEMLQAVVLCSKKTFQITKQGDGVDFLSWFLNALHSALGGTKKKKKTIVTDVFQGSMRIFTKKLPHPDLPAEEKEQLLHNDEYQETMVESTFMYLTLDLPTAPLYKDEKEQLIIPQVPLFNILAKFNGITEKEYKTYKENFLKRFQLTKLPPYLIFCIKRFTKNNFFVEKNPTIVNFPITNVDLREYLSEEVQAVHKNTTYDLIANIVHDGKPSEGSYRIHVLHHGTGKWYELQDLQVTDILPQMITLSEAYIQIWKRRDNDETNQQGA
Summary of the method: as §1

[5] = target: T4, USP4 (UniProt Q13107)
T4 sequence (whole entry): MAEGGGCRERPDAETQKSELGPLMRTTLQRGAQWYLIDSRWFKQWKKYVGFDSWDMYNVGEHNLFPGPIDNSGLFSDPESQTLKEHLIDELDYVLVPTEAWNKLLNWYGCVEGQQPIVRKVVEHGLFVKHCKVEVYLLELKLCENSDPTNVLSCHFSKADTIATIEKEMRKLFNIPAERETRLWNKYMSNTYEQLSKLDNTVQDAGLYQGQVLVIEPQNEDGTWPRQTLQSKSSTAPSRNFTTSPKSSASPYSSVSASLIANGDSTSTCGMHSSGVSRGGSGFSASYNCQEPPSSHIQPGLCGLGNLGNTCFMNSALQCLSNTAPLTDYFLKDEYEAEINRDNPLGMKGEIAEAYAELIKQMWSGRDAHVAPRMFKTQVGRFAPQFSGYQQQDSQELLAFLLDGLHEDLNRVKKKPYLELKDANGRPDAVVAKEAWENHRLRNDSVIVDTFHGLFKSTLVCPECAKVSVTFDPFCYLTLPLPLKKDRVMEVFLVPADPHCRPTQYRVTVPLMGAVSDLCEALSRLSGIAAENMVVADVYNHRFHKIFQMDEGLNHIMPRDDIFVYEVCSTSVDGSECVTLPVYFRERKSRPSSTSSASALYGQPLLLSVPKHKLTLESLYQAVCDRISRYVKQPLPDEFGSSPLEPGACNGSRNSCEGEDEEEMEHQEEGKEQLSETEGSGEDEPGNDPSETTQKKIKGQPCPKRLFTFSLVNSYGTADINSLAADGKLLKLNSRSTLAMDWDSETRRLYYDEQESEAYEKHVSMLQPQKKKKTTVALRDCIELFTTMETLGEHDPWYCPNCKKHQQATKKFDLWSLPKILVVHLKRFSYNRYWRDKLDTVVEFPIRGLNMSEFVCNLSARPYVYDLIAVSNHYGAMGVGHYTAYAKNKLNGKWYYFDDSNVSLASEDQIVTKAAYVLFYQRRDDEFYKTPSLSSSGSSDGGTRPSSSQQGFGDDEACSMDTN
Summary of the method: as §1

Measured: log2 ratio of Biotin-Ahx-Ub-VS probe labelling

Sequence of USP34 (Q70CQ2 whole entry, the tested form may be a part): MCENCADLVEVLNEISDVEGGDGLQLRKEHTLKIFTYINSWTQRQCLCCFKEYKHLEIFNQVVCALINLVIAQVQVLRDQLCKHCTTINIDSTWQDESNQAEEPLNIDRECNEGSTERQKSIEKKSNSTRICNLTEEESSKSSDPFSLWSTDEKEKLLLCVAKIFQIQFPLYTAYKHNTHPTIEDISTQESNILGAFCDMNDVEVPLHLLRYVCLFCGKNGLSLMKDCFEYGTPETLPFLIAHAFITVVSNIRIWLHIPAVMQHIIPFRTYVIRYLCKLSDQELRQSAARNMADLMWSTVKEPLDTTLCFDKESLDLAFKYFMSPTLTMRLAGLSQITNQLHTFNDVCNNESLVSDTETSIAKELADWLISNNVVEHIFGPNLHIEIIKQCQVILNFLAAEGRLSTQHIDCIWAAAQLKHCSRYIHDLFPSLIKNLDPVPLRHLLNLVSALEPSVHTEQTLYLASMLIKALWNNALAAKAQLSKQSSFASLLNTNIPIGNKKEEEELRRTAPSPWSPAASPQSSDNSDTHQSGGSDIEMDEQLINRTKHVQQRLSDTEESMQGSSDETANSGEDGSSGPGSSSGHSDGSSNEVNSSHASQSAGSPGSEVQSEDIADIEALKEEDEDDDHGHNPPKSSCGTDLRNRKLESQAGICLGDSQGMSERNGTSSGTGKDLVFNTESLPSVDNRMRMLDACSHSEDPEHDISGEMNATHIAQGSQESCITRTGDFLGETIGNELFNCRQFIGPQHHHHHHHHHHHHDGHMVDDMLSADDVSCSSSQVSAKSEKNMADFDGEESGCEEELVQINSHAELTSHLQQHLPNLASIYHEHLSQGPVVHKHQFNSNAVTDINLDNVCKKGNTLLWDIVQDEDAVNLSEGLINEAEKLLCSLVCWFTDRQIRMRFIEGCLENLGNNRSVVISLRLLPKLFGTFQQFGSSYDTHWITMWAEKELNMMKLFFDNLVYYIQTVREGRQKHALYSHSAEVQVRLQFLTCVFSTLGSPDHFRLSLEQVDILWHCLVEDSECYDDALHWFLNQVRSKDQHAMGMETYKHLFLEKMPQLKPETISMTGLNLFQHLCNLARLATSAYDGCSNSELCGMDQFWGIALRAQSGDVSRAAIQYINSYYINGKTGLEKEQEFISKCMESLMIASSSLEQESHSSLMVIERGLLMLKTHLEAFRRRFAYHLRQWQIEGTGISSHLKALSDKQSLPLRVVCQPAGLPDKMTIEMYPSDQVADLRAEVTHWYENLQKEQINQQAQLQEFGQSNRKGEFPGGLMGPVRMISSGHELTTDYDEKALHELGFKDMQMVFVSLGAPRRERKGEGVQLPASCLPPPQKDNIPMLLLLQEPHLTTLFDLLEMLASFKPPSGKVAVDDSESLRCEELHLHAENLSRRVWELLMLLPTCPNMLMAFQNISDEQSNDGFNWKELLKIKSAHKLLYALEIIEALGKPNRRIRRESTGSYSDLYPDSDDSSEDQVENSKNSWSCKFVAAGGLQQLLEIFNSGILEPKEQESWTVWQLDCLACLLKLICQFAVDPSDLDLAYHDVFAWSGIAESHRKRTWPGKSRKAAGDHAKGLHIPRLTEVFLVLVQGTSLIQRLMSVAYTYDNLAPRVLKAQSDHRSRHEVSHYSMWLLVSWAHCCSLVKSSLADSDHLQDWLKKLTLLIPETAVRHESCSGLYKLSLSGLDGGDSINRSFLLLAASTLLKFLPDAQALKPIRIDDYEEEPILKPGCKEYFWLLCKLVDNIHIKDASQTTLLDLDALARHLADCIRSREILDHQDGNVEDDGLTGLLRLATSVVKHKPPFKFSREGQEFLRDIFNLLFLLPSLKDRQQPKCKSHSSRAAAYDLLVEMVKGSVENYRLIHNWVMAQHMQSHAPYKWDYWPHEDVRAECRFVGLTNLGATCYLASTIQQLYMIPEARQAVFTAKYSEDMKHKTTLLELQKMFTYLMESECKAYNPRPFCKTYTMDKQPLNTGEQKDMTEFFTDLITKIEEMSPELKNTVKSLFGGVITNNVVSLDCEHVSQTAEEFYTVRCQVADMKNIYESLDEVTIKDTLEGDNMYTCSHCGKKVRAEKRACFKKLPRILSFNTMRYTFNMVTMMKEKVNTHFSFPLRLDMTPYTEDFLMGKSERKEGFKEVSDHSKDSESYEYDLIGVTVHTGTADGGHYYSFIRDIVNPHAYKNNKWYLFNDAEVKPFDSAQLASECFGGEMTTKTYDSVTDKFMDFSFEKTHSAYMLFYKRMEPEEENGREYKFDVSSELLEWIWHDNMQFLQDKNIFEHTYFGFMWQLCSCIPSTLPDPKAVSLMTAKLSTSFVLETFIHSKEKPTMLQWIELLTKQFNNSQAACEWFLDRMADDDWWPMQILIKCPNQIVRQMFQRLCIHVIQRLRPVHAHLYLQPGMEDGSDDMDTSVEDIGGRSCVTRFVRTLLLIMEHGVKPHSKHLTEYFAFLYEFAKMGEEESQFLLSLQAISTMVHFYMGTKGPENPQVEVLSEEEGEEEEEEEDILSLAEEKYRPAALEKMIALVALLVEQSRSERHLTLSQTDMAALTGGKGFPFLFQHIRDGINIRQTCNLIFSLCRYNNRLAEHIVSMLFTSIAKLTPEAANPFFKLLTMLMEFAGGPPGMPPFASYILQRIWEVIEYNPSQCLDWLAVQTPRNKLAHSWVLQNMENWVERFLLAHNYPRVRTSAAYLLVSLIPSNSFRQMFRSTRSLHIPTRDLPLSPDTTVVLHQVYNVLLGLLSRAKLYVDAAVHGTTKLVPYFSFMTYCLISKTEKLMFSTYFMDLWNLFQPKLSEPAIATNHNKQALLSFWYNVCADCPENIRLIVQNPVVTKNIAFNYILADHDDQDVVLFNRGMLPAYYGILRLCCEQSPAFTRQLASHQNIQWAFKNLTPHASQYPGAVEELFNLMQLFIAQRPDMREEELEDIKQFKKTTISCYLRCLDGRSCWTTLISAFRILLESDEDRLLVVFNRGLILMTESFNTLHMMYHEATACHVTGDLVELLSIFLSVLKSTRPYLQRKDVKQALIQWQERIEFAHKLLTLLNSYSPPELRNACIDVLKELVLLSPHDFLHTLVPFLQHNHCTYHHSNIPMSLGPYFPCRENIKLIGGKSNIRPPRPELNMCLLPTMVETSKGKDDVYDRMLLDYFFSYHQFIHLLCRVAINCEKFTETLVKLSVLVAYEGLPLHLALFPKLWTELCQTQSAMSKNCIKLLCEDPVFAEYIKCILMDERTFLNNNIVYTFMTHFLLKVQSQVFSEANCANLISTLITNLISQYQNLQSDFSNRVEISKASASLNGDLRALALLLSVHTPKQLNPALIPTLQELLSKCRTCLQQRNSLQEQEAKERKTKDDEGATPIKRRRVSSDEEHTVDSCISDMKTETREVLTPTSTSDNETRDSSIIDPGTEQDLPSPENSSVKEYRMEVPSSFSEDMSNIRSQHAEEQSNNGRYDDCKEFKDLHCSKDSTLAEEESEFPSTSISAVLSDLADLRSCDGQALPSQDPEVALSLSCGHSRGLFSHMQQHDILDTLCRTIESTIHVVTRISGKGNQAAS

Cl.O=C(CCl)NCCc1ncc(F)cc1F
inactive: [1] -0.216 | [2] -0.308 | [3] -0.203 | [4] -0.202 | [5] 0.0209
